# Most compounds without a hit are left out; they make up all but 12% or so of the library.
# Sfp PPTase inh = inhibitors of Bacillus subtilis Sfp phosphopantetheinyl transferase. Q9F4F7. Potency, µM, for the others: largest response in the series, negative = inhibition, usual class: inhibitors. 310,000 tested, 3.5% active. Biochemical Sfp PPTase activity, qHTS;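 further: the enzyme is Sfp with the accession as filed and its product quenches rhodamine fluorescence; 0% = enzyme reaction without inhibitor and -100% = no enzyme wells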
#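 Fluorescence-quenching assay: 15 nM Sfp-PPTase preincubated 15 min at room temperature with compound, then 5 uM rhodamine-CoA and 12.5 uM BHQ-2-labelled YbbR peptide added. Fluorescence (ex 525/em 598 nm) read at start and after 30 min; difference gives rate.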
# BAZ2B inh = inhibitors of human BAZ2B bromodomain; AlphaScreen BAZ2B-H3K14Ac peptide displacement; Potency, µM (highest dose often 114 µM), for inactives: at the highest dose activity change, negative = inhibition, most hits filed as inhibitors; 360,000 tested, 4.4% active; AID 504333; further: on the % scale 0 is the no-effect control and ±100 the full control effect; nearly all actives have a fitted effect of over 60% in size
#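 AlphaScreen displacement of biotin-H3(5-23)K14Ac peptide (50 nM final) from BAZ2B (50 nM final) in PBS pH 7.4, 0.01% Tween-20; complex preformed 30 min RT, then compounds (top 110 uM) 30 min RT, beads 20 min dark.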
# L3MBTL1 block = inhibitors of human L3MBTL1. AlphaScreen L3MBTL1–H3K9me1 peptide binding. Potency, µM (top dose mostly 57.1 µM), for the others: at the highest dose activity, negative = inhibition, most hits filed as inhibitors. 230,000 tested, 0.66% active; further: on the % scale 0 is the no-effect control and ±100 the full control effect; nearly all actives have a fitted effect of over 60% in size
# Target sequence (Q9Y468 whole entry, looked up): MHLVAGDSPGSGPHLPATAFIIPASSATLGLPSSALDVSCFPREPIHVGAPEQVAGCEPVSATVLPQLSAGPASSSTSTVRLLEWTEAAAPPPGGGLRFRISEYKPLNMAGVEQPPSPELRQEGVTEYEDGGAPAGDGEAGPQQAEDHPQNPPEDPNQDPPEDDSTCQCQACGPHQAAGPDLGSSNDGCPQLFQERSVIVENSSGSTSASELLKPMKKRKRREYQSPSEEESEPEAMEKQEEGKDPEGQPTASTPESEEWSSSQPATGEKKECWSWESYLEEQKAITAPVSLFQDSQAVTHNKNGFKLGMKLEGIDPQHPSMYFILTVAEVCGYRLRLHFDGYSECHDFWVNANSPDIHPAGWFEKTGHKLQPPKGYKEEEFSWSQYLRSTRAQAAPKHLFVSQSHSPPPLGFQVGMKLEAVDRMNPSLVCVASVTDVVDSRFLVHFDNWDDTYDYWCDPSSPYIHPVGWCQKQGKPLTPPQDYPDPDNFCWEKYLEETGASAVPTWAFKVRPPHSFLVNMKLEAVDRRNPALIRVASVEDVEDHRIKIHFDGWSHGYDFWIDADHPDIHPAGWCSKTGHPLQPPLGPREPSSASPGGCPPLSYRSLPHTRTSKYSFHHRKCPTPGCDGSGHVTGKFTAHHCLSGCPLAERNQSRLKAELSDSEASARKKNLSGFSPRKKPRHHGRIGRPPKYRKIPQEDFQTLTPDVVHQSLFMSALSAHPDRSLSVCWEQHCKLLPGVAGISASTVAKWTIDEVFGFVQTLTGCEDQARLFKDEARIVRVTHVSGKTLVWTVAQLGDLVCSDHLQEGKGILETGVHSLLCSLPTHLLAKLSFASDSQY
#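 AlphaScreen assay: L3MBTL1 (50 nM final) was preincubated 30 min at room temperature with biotinylated H3(1-15)K9me1 peptide (75 nM final), then 30 min with library compounds; streptavidin donor and nickel chelate acceptor beads (10 ug/mL final) added, 30 min dark.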
# JMJD2A Tudor = JMJD2A Tudor domain (human) inhibition. 390,000 tested, 4.4% active. Potency, µM (titrated, usually from 114 µM), without a hit: top-dose activity change, negative = inhibition, hits mostly inhibitors. AlphaScreen JMJD2A-Tudor / H3K4me3 peptide binding. O75164. AID 504339; further: on the % scale 0 is the no-effect control and ±100 the full control effect; nearly all actives have a fitted effect of over 50% in size
# HP1b binding inh = HP1-beta chromodomain-methylated histone interaction inhibition | P83916 | AlphaScreen HP1-beta / biotin-H3K9me3 peptide binding | Potency, µM (titrated, usually from 114 µM), for the others: top-dose activity change, negative = inhibition, usual class: inhibitors | 390,000 tested, 0.56% active | AID 540317; further: nearly all actives have a fitted effect of over 70% in size
#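 Compound inhibition of the preformed complex between 50 nM HP1-beta and 50 nM biotinylated H3K9me3 peptide was read by AlphaScreen. Buffer was PBS pH 7.4 with 0.01% Tween-20. Incubations ran 30 min at room temperature, with 10 ug/mL donor/acceptor beads.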
# G9a block = blocks human histone lysine methyltransferase G9a; Q96KQ7; G9a H3K9 monomethylation, AlphaScreen, 2 h; Potency, µM (titrated, usually from 102 µM), without a hit: at the highest dose activity, negative = inhibition, actives largely listed as inhibitors; 350,000 tested, 8.8% active; further: on the % scale 0 is the no-effect control and ±100 the full control effect; nearly all actives have a fitted effect of over 75% in size
#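 Readings reflect AlphaScreen signal from monomethyl-H3K9 antibody detection. HMT at 20 nM; substrate b-H3K9 500 nM; cofactor SAM 20 uM; 2 h RT reaction; compounds tested as titrations in qHTS with 15 min preincubation.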
# * hit, by the source's call; ? = inconclusive; / = no result shown; ! = not confirmed by another sample; [ ] = remark or other dose. The call rests on the fitted dose curve; in most records, active means well fitted curve in the direction sought with a large enough effect; inconclusive means small, poorly fitted or top-dose-only effect, or another doubt; inactive means no such curve, though single readings can be large; an effect the other way counts as inactive or inconclusive. Potency means the concentration at half of the fitted maximal effect.
SMILES,Sfp PPTase inh,BAZ2B inh,L3MBTL1 block,JMJD2A Tudor,HP1b binding inh,G9a block
Cc1c(Br)c([N+](=O)[O-])nn1CC(=O)Nc1ccc(Cc2ccncc2)cc1,?,?,-6.3%,-30.9%,2.4%,44.7µM*
O=C(N/N=C/c1cccnc1)c1ccc2c(c1)OCCO2,17.2%,6.0%,-12.9%,9.0%,32.1%,13.1%[59 µM]
CCOC(=O)N1CCN(C(=O)c2ccc(Cn3c(=S)[nH]c4cc(OCC)c(OCC)cc4c3=O)cc2)CC1,-0.5%,13.0%,/,-9.0%,35.0%,-3.6%
COc1cccc(-c2nccc(NCc3ccccc3OC)n2)c1,-19.5%,/,/,/,/,4.0%[0.501 µM]
O=C(CCCc1nc2ccccc2s1)Nc1nccs1,44.7µM*,-2.1%,5.3%,-10.5%,22.7%,39.8µM*
Cc1c(CC(=O)O)c(=O)oc2cc3occ(-c4ccc(F)cc4)c3cc12,39.8µM*,-3.9%,/,-9.8%,9.6%,0.0%
CCOc1ccccc1NC(=O)CN1C(=O)COc2ccc(S(=O)(=O)N3CCOCC3)cc21,4.8%,-8.3%,/,15.8µM*!,8.8%,2.4%[59 µM]
Oc1ccc(Br)cc1/C=N/N1CCN(Cc2ccccc2)CC1,-1.1%,?,-9.2%,?,-20.0%,12.2%[0.501 µM]
COc1ccc(CC(=O)Oc2ccc(Br)cc2F)cc1S(=O)(=O)N1CCOCC1,/,7.1%,1.8%,-12.4%,2.2%,50.1µM*
CC(=O)Nc1ccc(NC(=O)Cn2nc([N+](=O)[O-])c(Br)c2C)cc1,-0.6%,-8.3%,2.4%,3.8%,7.0%,13.6%
CCc1cc(C(=O)N=Nc2c(O)[nH]c3c(Br)cc(Br)cc23)c2ccccc2n1,-15.3%,?,-8.0%,?,-16.1%,?
Cc1cc(OCc2ccc(C(=O)NN=C3CCCC3)cc2)ccc1Cl,-11.8%,42.3%,13.1%,-11.9%,38.9%,34.5%[59 µM]
CC(=O)N1CCN(C(=O)c2ccc3c(c2)S(=O)(=O)c2ccccc2C3=O)CC1,16.0%,-2.7%,/,-1.4%,16.9%,-1.4%
COc1ccc(C(=O)NCC(=O)OCC(=O)NC2CCCCCC2)cc1OC,/,/,1.1%,-2.0%,36.2%,/
COc1ccc(CCNC(=O)c2cc(Nc3ccccc3)nc3ccccc23)cc1OC,/,6.4%,/,-17.9%,48.9%,-0.2%[59 µM]
O=C(CCC(F)(F)F)N1CCC(CO)(CCc2ccccc2)CC1,13.4%,-3.9%,12.7%,-1.0%,43.7%,52.7%
COc1cccc(N2CC(C(=O)Nc3nnc(SCc4ccccn4)s3)CC2=O)c1 (centres undefined),-25.2%,?,-5.4%,-23.6%,9.7%,7.94µM*
CCOc1ccc(NC(=O)CCS(=O)(=O)c2ccc(Br)s2)cc1,/,-27.2%,/,?,-11.1%,?
CCOC(=O)c1[nH]cnc1C(=O)Nc1cccc(Cl)c1,-2.5%,89.1µM*,-10.9%,-15.3%,2.8%,?
O=C1CCc2cc(S(=O)(=O)Nc3ccc4c(c3)OCCO4)ccc2N1,/,/,/,-13.6%,/,/
CCOc1cc(/C=C2\SC(=O)N(CC(=O)Nc3ccccc3F)C2=O)cc([N+](=O)[O-])c1O,-15.7%,39.8µM*,-16.2%,-19.5%[11.4 µM],35.5µM*,15.8µM*
Cc1cc(C=O)c(C)n1-c1ccc(Cl)c(C(=O)O)c1,-9.0%,25.1µM*,3.98µM*,20µM*,39.8µM*,12.6µM*
O=C(Cn1c(=O)n(-c2cccc(C(F)(F)F)c2)c(=O)c2sccc21)NCC1CCCO1 (centres undefined),11.0%,-0.8%,/,39.8µM*,8.8%,7.5%
CCOC(=O)c1c(NC(=O)c2cc(C)on2)sc(C)c1C,/,5.7%,/,4.8%,-15.7%,3.16µM*
COc1ccc(N2CCN(CC(=O)c3ccccc3)CC2)cc1,-16.1%,-20.7%,/,?,-2.1%,11.2µM*
SMILES,Sfp PPTase inh,BAZ2B inh,L3MBTL1 block,JMJD2A Tudor,HP1b binding inh,G9a block
Cc1ccc(Cl)c(OCCCN(C)Cc2ccccc2)c1,44.7µM*,31.6µM*,/,1.12µM*,44.7µM*,1.78µM*
COCCNC(=S)Nc1cc(OC)c(OC)cc1C#N,79.4µM*,-17.9%,6.7%,-28.3%,18.3%,-118.8%[59 µM]
CC1(c2nnc(Cc3ccccc3)o2)CC(c2ccccc2Br)=NO1 (centres undefined),/,9.2%,10.8%,1.4%,59.2%,-16.2%[2.33 µM]
Cc1cc(C)c(C(=O)C(C)OC(=O)c2ccc(Cl)nc2)cc1C (centres undefined),-17.3%,38.4%,/,68.5%,114.5%,/
Oc1cccc(/C=N/Nc2cc(N3CCOCC3)nc(N3CCOCC3)n2)c1,-17.4%,?,-5.9%,?,-13.5%,-11.7%[59 µM]
O=C(NC1CC(=O)N(c2cccc(F)c2)C1)c1ccc(S(=O)(=O)N2CCOCC2)cc1 (centres undefined),/,-1.2%,/,-7.8%,-8.8%,-4.7%[59 µM]
Cc1cc(C)c(C)c(C(=O)CSc2nnc(-c3ccc4[nH]c(C)c(C)c4c3)o2)c1C,0.0%,13.3%,-9.4%,-14.6%,28.5%,25.1µM*
CC(C)(C)c1ccc(S(=O)(=O)N(CCCN2CCOCC2)Cc2cccs2)cc1,2.24µM*,25.1µM*,-16.3%,22.4µM*,15.8µM*,14.1µM*
COc1ccc(OCC(=O)Nc2ccc3c(c2)N(C)C(=O)c2ccccc2S3)cc1,/,-13.1%,/,-30.0%,-13.3%,-4.5%[59 µM]
[O-]/C(=C(\C(=S)Nc1ccc(SC(F)F)cc1)[n+]1ccccc1)c1ccc(Cl)cc1Cl,14.2%,?,/,?,-5.5%,35.5µM*
COc1cccc(CCn2c(N)cc(=O)[nH]c2=S)c1OC,/,/,/,0.7%,46.4%,/
Cc1ccc(NC(=O)CN2CCCCCC2)cc1Br,-14.3%,?,-18.8%,3.16µM*,?,22.4µM*
OC(c1ccc(F)cc1)(C1CCCCC1)C(CN1CCOCC1)c1ccccc1 (centres undefined),3.5%,-24.6%,7.4%[2.29 µM],-14.0%,35.2%,11.6%[0.501 µM]
C/C(CC(=O)NC(C)(C)C)=N\NC(N)=S,35.5µM*,?,2.7%,?,?,3.98µM*
Cc1nnc(N/N=C/c2ccc(Br)cc2)n1N,?,9.8%,-0.7%[2.29 µM],-22.0%,14.8%,-4.0%[0.501 µM]
C#CCCCO/N=C1/C[C@@H](O)[C@@H](O)[C@@H]2[C@@H]3C(=O)N(Cc4ccc5c(c4)OCO5)C(=O)[C@H]3CC[C@@H]12,0.9%,/,/,/,/,/
Cc1coc(C)c1C(=O)CC1(O)C(=O)N(Cc2ccccc2)c2ccccc21 (centres undefined),?,?,/,89.1µM*,?,-39.3%[59 µM]
COc1ccc(OC)c(NC(=O)CCNS(=O)(=O)c2ccc3[nH]c(=O)oc3c2)c1,-3.1%,-24.5%,/,-7.6%,30.1%,-5.0%
COc1ncnc(OC)c1S(=O)(=O)Nc1ccc(C(F)(F)F)cc1,11.5%,13.4%,/,-8.4%,29.4%,-11.0%[2.33 µM]
CCc1nnc(NC(=O)c2ccc(S(=O)(=O)N3CCc4ccccc4C3)cc2)s1,5.3%,-2.2%,-17.4%,?,?,-9.9%
CS(=O)(=O)c1ccc(C(=O)OCC(=O)Nc2ccc(OC(F)(F)F)cc2)cc1[N+](=O)[O-],/,/,/,-12.8%,46.3%,/
CCOC(=O)c1ccc(-n2c(-c3ccco3)nc3ccccc3c2=O)cc1,3.7%,-27.7%,-2.1%,-22.5%,24.6%,-4.5%
